Screens deposited in PubChem BioAssay by National Center for Advancing Translational Sciences (NCATS).
Shown are actives, neighbours in structure and some others; about 5.3% of the full set was active somewhere.
PNC assembly inh – inhibitors of perinucleolar compartment assembly; PC3M PTB-GFP, PNC prevalence imaging, 16 h; active compounds read low; activity change (PNC), negative = inhibition, % at 10 µM; 140,000 tested, 3.1% active; AID 2417;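 active means readout at or below -70, meaning at least 70% loss of cells showing the perinucleolar compartment, a nuclear body marking cancer cells; inconclusive means readout between -30 and a set limit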
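PC3M cells stably expressing PTB-GFP, 750–1000 cells/well, treated 16 h at 37 °C with compound (23 nl of library stock), in duplicate. After paraformaldehyde fixation and Hoechst stain, imaged at 20x; PNC prevalence scored by image analysis.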
IMPase cell inh – cell-permeable inhibitors of inositol monophosphatase (IMPase) | P97697 | CHO-M1 cells, IP1 accumulation, HTRF TR-FRET ratio | inhibition (IP1 accumulation), % at 46.1 µM | 120,000 tested, under 10 active | AID 901; active means well fitted curve in the direction sought with a large enough effect in the signal ratio, not every such curve was filed as active; inconclusive means small, poorly fitted or top-dose-only effect, or a change in a side signal; inactive means no such curve, though single readings can be large or run the other way; the % refers to the signal ratio;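 further: cells stimulated with carbachol in lithium chloride buffer; higher means more IMPase inhibition seen as more IP1 and lower FRET ratio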
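Carbachol-driven Gq signalling in CHO-M1 cells (2000/well) generates IP1. Compounds that block IMPase raise IP1 and so reduce the FRET signal from Eu-anti-IP1 and d2-IP1 after a 10 min room-temperature lysis.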
15-hLO-2 inh – 15-hLO-2 (ALOX15B) enzyme inhibition | purified 15hLO-2, xylenol orange hydroperoxide absorbance | Potency, µM (top dose mostly 57.1 µM), most hits filed as inhibitors | O15296 | 110,000 tested, 0.56% active; further: nearly all actives have a fitted effect of over 60% in size
Target sequence (O15296 whole entry, looked up): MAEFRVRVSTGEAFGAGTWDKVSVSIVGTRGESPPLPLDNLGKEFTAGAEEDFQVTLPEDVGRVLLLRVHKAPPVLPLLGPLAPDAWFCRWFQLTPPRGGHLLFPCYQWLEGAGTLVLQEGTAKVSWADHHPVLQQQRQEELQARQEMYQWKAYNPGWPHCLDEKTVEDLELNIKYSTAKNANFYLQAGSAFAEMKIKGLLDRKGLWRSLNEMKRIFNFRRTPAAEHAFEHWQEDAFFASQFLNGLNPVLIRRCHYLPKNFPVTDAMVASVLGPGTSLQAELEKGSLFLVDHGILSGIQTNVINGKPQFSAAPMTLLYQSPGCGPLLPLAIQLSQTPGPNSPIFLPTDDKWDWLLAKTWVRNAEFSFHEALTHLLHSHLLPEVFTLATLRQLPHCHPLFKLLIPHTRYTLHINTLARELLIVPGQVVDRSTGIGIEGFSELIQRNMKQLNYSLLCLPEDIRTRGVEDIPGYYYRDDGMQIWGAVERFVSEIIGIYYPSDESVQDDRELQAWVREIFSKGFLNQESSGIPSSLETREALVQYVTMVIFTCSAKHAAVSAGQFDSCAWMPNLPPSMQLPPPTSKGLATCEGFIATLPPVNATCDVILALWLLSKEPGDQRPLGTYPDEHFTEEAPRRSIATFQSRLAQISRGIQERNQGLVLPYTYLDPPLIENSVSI
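Screening format was qHTS against 50 nM purified 15hLO-2 in Hepes pH 7.5 with detergent. Activity follows hydroperoxide formation from 45 uM arachidonic acid, measured as 573:405 nm absorbance ratio of the ferric-xylenol orange complex.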
IMPase Li inh – IMPase inhibition in cells with lithium potentiation | CHO-M1 cells, IP1 TR-FRET (IP-One), carbachol + lithium | Potency, µM (series often up to 59.4 µM), hits mostly inhibitors | 210,000 tested, 0.35% active | AID 1457;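 further: IP1 builds up when IMPase is blocked and the TR-FRET signal falls; nearly all actives have a fitted effect of over 50% in size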
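Readout is a homogeneous TR-FRET IP1 immunoassay (Ex 320, Em 665 and 620), where raised cytosolic IP1 lowers signal. Cells were CHO-M1 treated 30 min at 37C with test compounds plus a little lithium; AC50 values came from Hill-equation fitting.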
ALOX12 inhib – 12-hLO (ALOX12) enzyme inhibition; P18054; purified 12-hLO, xylenol orange hydroperoxide absorbance; Potency, µM (highest dose often 57.1 µM), usual class: inhibitors; 150,000 tested, 0.12% active; AID 1452; further: nearly all actives have a fitted effect of over 55% in size
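Lipoxygenase turnover measured by absorbance at 573 and 405 nm after Fe-XO development. Human 12hLO 150 nM, arachidonate 40 uM, pH 7.0 Hepes buffer with detergent; 15 min compound preincubation, 30 min reaction.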
HPGD inh – blocks human HPGD enzyme activity. Potency, µM, actives largely listed as inhibitors. purified HPGD, NADH fluorescence kinetic, PGE2 substrate. 150,000 tested, 4.3% active; active means well fitted inhibition curve with a large enough effect, not every such curve was filed as active; inconclusive means small, poorly fitted or top-dose-only effect, or another doubt; inactive means no such curve, though single readings can be large or run the other way
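NADH formation kinetics: reaction with 30 uM PGE2 and 1 mM NAD+ (final), 20 nM enzyme, Tris-HCl pH 8 with Tween 20, after 15 min compound preincubation at room temperature. Fluorescence change, last versus first of five reads.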
Each line names hits and unclear results; the compound was inactive in the other large screens. Unless noted, the call rests on the fitted dose curve; in most records, active means well fitted curve in the direction sought with a large enough effect; inconclusive means small, poorly fitted or top-dose-only effect, or another doubt; inactive means no such curve, though single readings can be large; an effect the other way counts as inactive or inconclusive.

Cc1sc2ncn(CC(=O)NCc3ccccn3)c(=O)c2c1S(=O)(=O)N1CCOCC1	PNC assembly inh -100 (no result: 15-hLO-2 inh)
CCN1CCCC1Cn1c(-c2ccccc2)nc2c(N3CCOCC3)nc(C)nc21 (configuration not stated)	HPGD inh inconclusive (no result: PNC assembly inh, IMPase cell inh)
O=C(/C(=C/c1ccccc1)c1ccccc1)N1CCCCC1	HPGD inh 0.71µM
COc1ccc(S(=O)(=O)N2CCC(C(=O)N3CCOCC3)CC2)cc1	PNC assembly inh -100 (no result: 15-hLO-2 inh)
CC(=O)OCC(CCn1cnc2cnc(N)nc21)COC(C)=O	HPGD inh inconclusive (no result: PNC assembly inh, IMPase cell inh)
COc1cccc(NC(=O)Cn2cnc3sc(C)c(S(=O)(=O)N4CCCCC4)c3c2=O)c1	PNC assembly inh inconclusive
COc1ccc(-c2nc3cnc(OC)nc3n(C3CC3)c2=O)cc1	IMPase Li inh 12.6µM, HPGD inh inconclusive (no result: PNC assembly inh, IMPase cell inh)
O=C1c2ccccc2C(=O)C1Cc1cccc2ccccc12	PNC assembly inh inconclusive, HPGD inh 14µM
COc1cc2[nH]c(=S)nc(NCCCOC(C)C)c2cc1OC	HPGD inh 18µM
CC1CCCC(NC2CCCCNC2=O)C1 (configuration not stated)	none
CCn1c(N)c(C(=O)NCc2cccnc2)sc1=S	none (no result: 15-hLO-2 inh)
Nc1ccc(-c2cnc(-c3ccc(N)cc3)nc2)cc1	PNC assembly inh -123, HPGD inh inconclusive
Cc1ccc(NC(=S)Nc2ccc(C(C)C)cc2)cc1S(=O)(=O)N1CCCCCC1	ALOX12 inhib inconclusive, HPGD inh inconclusive (no result: IMPase cell inh, 15-hLO-2 inh)
C[C@H]1Cc2c(-c3ccccc3)nc3c(c2CO1)CN(C(=O)c1cc(I)ccc1F)CC3	none (no result: PNC assembly inh, IMPase cell inh, 15-hLO-2 inh)
COc1cccc(-c2ccc(C#N)c(SCC(=O)NCCc3cccc(Cl)c3)n2)c1	IMPase Li inh 11µM, HPGD inh inconclusive (no result: 15-hLO-2 inh)
O=C(C1=C[C@@H](C2CC2)C[C@@H](OCCCCO)O1)N1CCN(Cc2ccccc2)CC1	none (no result: PNC assembly inh, IMPase cell inh, 15-hLO-2 inh, ALOX12 inhib, HPGD inh)
COc1cc(C)c(NC(=S)Nc2cccc(Cl)c2)cc1OC	none (no result: 15-hLO-2 inh)
COc1ccccc1N(CC(=O)NC1CCCC1)C(=O)c1oc(C(C)(C)C)cc1C	none (no result: PNC assembly inh, IMPase cell inh, 15-hLO-2 inh, ALOX12 inhib, HPGD inh)
CSc1nnc2c3ccccc3n(Cc3ccccc3)c2n1	PNC assembly inh inconclusive, IMPase cell inh inconclusive, IMPase Li inh inconclusive
Cc1c(Cl)c(C(=O)NC2C3CC4CC(C3)CC2C4)nn1C (configuration not stated)	PNC assembly inh inconclusive, HPGD inh 20µM (no result: IMPase cell inh, 15-hLO-2 inh)
O=[N+]([O-])c1cc(N(CCO)CCO)ccc1NCCO	15-hLO-2 inh inconclusive (no result: PNC assembly inh, IMPase cell inh)
CC(=O)c1cc2c(cc1O)OC(C)(C)C=C2	HPGD inh 25µM (no result: PNC assembly inh, IMPase cell inh)
CSc1nnc2c3ccccc3n(CCc3ccccc3)c2n1	PNC assembly inh -118
CCCc1nc(S(=O)(=O)Cc2ccc(Cl)cc2Cl)n[nH]1	PNC assembly inh -116 (no result: IMPase Li inh, HPGD inh)
CCOc1ccc2ccccc2c1/C=N/n1cncn1	HPGD inh 32µM
COc1cc(N=C2C(=O)N3CCCc4cccc2c43)cc(OC)c1	PNC assembly inh -103.9 (no result: IMPase cell inh, 15-hLO-2 inh)
O=C(NCCN1CCOCC1)c1ccc(=O)oc1	PNC assembly inh -127
CCOC(=O)c1c(CN(CC)CC)oc2cc(Br)c(O)cc12	none
COc1ccc(C2C(C(=O)N3CCN(C)CC3)c3cc(OC)c(OC)cc3C(=O)N2C)cc1 (configuration not stated)	none (no result: PNC assembly inh, IMPase cell inh, 15-hLO-2 inh, ALOX12 inhib, HPGD inh)
CCOCCCNC(=O)C(c1ccccc1)N(Cc1ccc2c(c1)OCO2)C(=O)c1ccccc1O (configuration not stated)	none (no result: PNC assembly inh, IMPase cell inh, 15-hLO-2 inh, ALOX12 inhib, HPGD inh)
CCS(=O)(=O)N1CCC(C(=O)N2CCOCC2)CC1	PNC assembly inh inconclusive
CCC(=O)Nc1ccc(S(=O)(=O)N2CCOCC2)cc1	PNC assembly inh -80
Cn1c(C(=O)N2CCN(C(=O)c3ccco3)CC2)cc2c(=O)n3ccccc3nc21	PNC assembly inh inconclusive, IMPase cell inh inconclusive, IMPase Li inh 10µM, HPGD inh inconclusive
O=C(COC(=O)COc1ccc(Cl)cc1)NCc1cccs1	HPGD inh inconclusive (no result: 15-hLO-2 inh)
C=C1C2(C(=O)NCc3ccco3)CCC(C2)C1(C)C (configuration not stated)	PNC assembly inh inconclusive, HPGD inh 25µM
COc1cc(OC)c2c(c1)OC(=O)CC2c1ccccc1OC (configuration not stated)	none (no result: PNC assembly inh, IMPase cell inh)
COc1cc(/C=C/C(=O)O)cc(OC)c1OC	HPGD inh inconclusive (no result: PNC assembly inh, IMPase cell inh)
Cn1ncc2c(Nc3ccc(-c4ccccc4)cc3)ncnc21	PNC assembly inh -81.6, HPGD inh inconclusive
O=C(O)c1c[nH]c2cc(OCc3ccccc3)ccc2c1=O	HPGD inh inconclusive (no result: PNC assembly inh, IMPase cell inh)
COc1cccc(CC(=O)N[C@@H](CCSC)c2nc3ccccc3[nH]2)c1	none (no result: PNC assembly inh, IMPase cell inh, 15-hLO-2 inh, ALOX12 inhib, HPGD inh)
CCc1ccc(C2CC(=O)N(c3cccc(F)c3)C3=C2C(=O)OC3)cc1 (configuration not stated)	none (no result: PNC assembly inh, IMPase cell inh, 15-hLO-2 inh, ALOX12 inhib, HPGD inh)
COc1ccc(C(CC(=O)O)NC(=O)c2sc3ccccc3c2Cl)cc1 (configuration not stated)	PNC assembly inh inconclusive, IMPase cell inh inconclusive, IMPase Li inh 5.6µM, HPGD inh inconclusive (no result: 15-hLO-2 inh)
CCOc1ccc(-c2nn[nH]n2)cc1	none
Cc1ccccc1CNC(=O)c1ccc(Cl)c([N+](=O)[O-])c1	none (no result: IMPase cell inh, 15-hLO-2 inh)
